{"source": "PubChem BioAssay (NCI)", "note": "About 83,000 compounds went through this panel and 20% of them were active in at least one assay; those are over-represented in the sample as a whole.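 Single-concentration screen, 48 h exposure, 96-well plates. Endpoint: percent growth. Below 10 = active.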 Values without a mark were called inactive. The source made the active and inactive calls."}
{"system": "EKVX NSCLC", "assay": "NCI-60 one-dose screen, 48 h (100 = growth as untreated, 0 = no growth, -100 = all killed)", "conditions": "10 µM unless noted", "procedure": "Growth inhibition of the EKVX human Non-Small Cell Lung tumor cell line is measured as a screen for anti-cancer activity. Cells are grown in 96 well plates and exposed to the test compound for 48 hours. Compounds are tested at a single concentration, which is 10^-5 M for most compounds. The reported endpoint is percent growth (GI% or GIPRCNT), where numbers from 0 - 100% represent growth inhibition, and numbers from -100% - 0 represent cell death. For example, a value of 40 represents 60% growth inhibition. A value of 0 means no net growth occurred over the course of the experiment. A value of -40 indicates 40% of cells at the beginning of the experiment died by the end of the experiment. A value of -100 means all cells are dead at the end of the experiment.\nNCI-60 Human Tumor Cell Lines Screen was performed using the standard one-dose NCI protocol, which is described in more detail at https://dtp.cancer.gov/discovery_development/nci-60/default.htm.\nCompounds with GIPRCNT values below 10 were considered active. Activity score was based on GIPRCNT using the following formula: […]\nScore is 0 for GIPRCNT values of 100 or above, 50 for GIPRCNT values of 0, and 100 for GIPRCNT values of -100."}
{"smiles": "COc1cc2c(c(OC)c1OC)C(=O)N[C@@H]1[C@@H](O)[C@@H](O)[C@H](O)C[C@@H]21", "growth": "103%"}
{"smiles": "COc1ccc(/C=C/C(=O)c2cc3c(N)c(C(=O)Nc4ccccc4C)sc3nc2C)cc1", "growth": "43.3%"}
{"smiles": "O=C1C(Cl)=C(NCCN2CCOCC2)C(=O)c2ncccc21", "growth": "-78.9% (active)"}
{"smiles": "COC(=O)c1nc(-c2ccccc2)oc1S(=O)(=O)N1CCC(C(N)=O)CC1", "growth": "69.7%"}
{"smiles": "COc1ccc(Nc2ncccc2NC(=O)c2cn(Cc3cccc(Oc4ccccc4)c3)nn2)cc1OC", "growth": "68%"}
{"smiles": "COc1cc2oc(-c3cccc(NC(=O)c4ccc5c(c4)OCO5)c3)cc(=O)c2c(OC)c1OC", "growth": "83.2%"}
{"smiles": "COc1cc(-c2cc(-c3ccc(Nc4ncnc5cc(Cl)ccc45)cc3)nc(N3CCN(C)CC3)n2)cc(OC)c1OC", "growth": "102%"}
{"smiles": "CCN(CC)c1ccc(/C=C\\c2cc(C)c3cc(C)ccc3n2)cc1", "growth": "61.6%"}
{"smiles": "CN1CCN(Cc2ccc(NC(=O)c3cncc(C#Cc4cncc5[nH]ncc45)c3)cc2C(F)(F)F)CC1", "growth": "26.3%"}
{"smiles": "Cc1ccccc1CNc1c2ccccc2nc2ccccc12", "growth": "38.4%"}
{"smiles": "CCCCSCC(=O)c1ccccc1", "growth": "99%"}
{"smiles": "COC1=CC(c2ccc[nH]2)=N/C1=C\\c1[nH]c(C)c(CC(=O)OCc2ccccc2)c1C", "growth": "5.59% (active)"}
{"smiles": "O=C1Nc2ccccc2/C1=C/c1cn(C[C@@H](O)Cn2c3ccccc3c(=O)c3ccccc32)c2ccccc12", "growth": "73.1%"}
{"smiles": "O=C(CN1C(=O)/C(=C/c2ccco2)SC1=S)NCCc1c[nH]c2ccc(F)cc12", "growth": "98.3%"}
{"smiles": "CCOC(=O)c1c(NC(=O)c2ccc(C(C)(C)C)cc2)sc2cc(O)ccc12", "growth": "94.9%"}
{"smiles": "CCCCCCCCNc1cc2c3c(c1)CCCN3CCC2", "growth": "10%"}
{"smiles": "N#Cc1c(-c2cccc([N+](=O)[O-])c2)cc(-c2ccc(Nc3nc(Nc4ccc(F)cc4)nc(Nc4ccc(F)cc4)n3)cc2)nc1N", "growth": "137%"}
{"smiles": "CN1CCN(CCCOC(=O)c2c3c(n4ccccc24)C(=O)c2ncccc2C3=O)CC1", "growth": "37.7%"}
{"smiles": "COC(=O)C1=Nc2ccc(F)cc2/C1=C\\c1sc(Nc2ccc(O)cc2)nc1O", "growth": "89.8%"}
{"smiles": "Nc1c(C(=O)O)cc(Cl)cc1[N+](=O)[O-]", "growth": "103%"}
{"smiles": "COc1ccc2c(c1)c(-c1ccc(-c3cn(C)c4ccc(OC)cc34)[nH]1)cn2C", "growth": "-4.9% (active)"}
{"smiles": "CCOC(=O)c1c(C)nc2c(c1N)CC(=O)N2Cc1cc(OC)c(OC)c(OC)c1", "growth": "51.6%"}
{"smiles": "O=C1OCC2=C1C(c1cccc(F)c1)c1cc3c(cc1N2CCO)OCO3", "note": "(stereo not given)", "growth": "46.1%"}
{"smiles": "Cc1nn(-c2ccccc2)c(N2CCCCC2)c1/C=N/NC(=O)Cn1c(=O)sc2ccccc21", "growth": "74.5%"}
{"smiles": "CC(=O)N/C(=C1/OC(C(O)C(O)C(O)CO)CN1C)[P+](c1ccccc1)(c1ccccc1)c1ccccc1", "note": "(stereo not given)", "growth": "90.3%"}
{"smiles": "NS(=O)(=O)c1ccc(N/C=C/C(=O)c2cc3ccccc3oc2=O)cc1", "growth": "84%"}
{"smiles": "CCOC(=O)c1c(NC(=O)CSc2n[nH]c3nc4ccccc4n23)sc(CC)c1C", "growth": "91.9%"}
{"smiles": "Cc1cscc(C)c1=S", "growth": "110%"}
{"smiles": "O=c1[nH]c(-c2ccc(Cl)cc2)cn1-c1ccc(-n2cc(-c3ccc(Cl)cc3)[nH]c2=O)cc1", "growth": "109%"}
{"smiles": "O=C1c2cccnc2C(=O)c2c1c(C(=O)OCCCN1CCCCC1)c1ccccn21", "growth": "-15.6% (active)"}
{"smiles": "CC(C)CCSc1nc(Nc2ccccc2)c(C#N)c(-c2ccccc2)n1", "growth": "14.7%"}
{"smiles": "O=C1Nc2ccc(F)cc2/C1=N/c1nnc(Sc2ccccc2)s1", "growth": "101%"}
{"smiles": "S=c1ssnc1-c1cccs1", "growth": "104%"}
{"smiles": "O=C(Cn1nnc2ccccc21)Nc1ccc(-c2nc3ccccc3s2)cc1", "growth": "78.2%"}
{"smiles": "C=C1C(=O)O[C@H]2[C@H]1CC/C(CNC(=O)c1cc3ccccc3[nH]1)=C\\CC[C@@]1(C)O[C@@H]21", "growth": "14%"}
{"smiles": "CC[C@H](CC[C@@H](C)[C@H]1CC[C@H]2[C@@H]3CC[C@@H]4CC(=O)/C(=C\\c5ccncc5)C[C@]4(C)[C@H]3CC[C@]12C)C(C)C", "growth": "99.6%"}
{"smiles": "CCOC(=O)NN1CC(O)=C(c2nc(-c3ccc(Br)cc3)cs2)C1=N", "growth": "104%"}
{"smiles": "COc1cc(N2C(=O)[C@H](c3ccccc3)C2c2ccc(SC)cc2)cc(OC)c1OC", "note": "(stereo not given in full)", "growth": "33.7%"}
{"smiles": "CCCCCCCCn1ccc2cc(NC(=O)Cn3cc(CN4CCOCC4)nn3)ccc21", "growth": "87.9%"}
{"smiles": "C[Se]C(=O)CC1=C2C=C(F)C=CC2/C(=C\\c2ccc(S(C)=O)cc2)C1C", "note": "(stereo not given)", "growth": "-7.14% (active)"}
